AC50 and outcome data for 4 compounds are collected here from PubChem BioAssay (EPA / NIEHS).

SMILES strings stand for the structures. Inconclusive results are not listed. A structure can be active in one record and inactive in another. Activity calls are given as the source filed them. How the source made its calls, unless noted: active means hit-call score of the fitted dose curve at least 0.9, where 1 is the maximum; inactive means score below 0.9.

By AC50 is commonly meant the concentration giving half of the maximal activity seen.

The nature of assay [1]: ATG_PXRE_CIS: Attagene CIS-FACTORIAL HepG2 Assay for human Pregnane X Receptor Element (PXRE) (AID 2282957). Particulars: HepG2 Attagene CIS-FACTORIAL PXRE reporter, mRNA; actives raise or lower the signal. The procedure, abridged: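 HepG2 cells transiently transfected with cis-element-driven multiplexed reporter units; after 24 h chemical exposure, reporter mRNA measured by RT-PCR, 6-FAM labelling, HpaI digestion and capillary electrophoresis. Bidirectional fitting relative to DMSO.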

Assay [2] is described as follows: ATG_RORE_CIS: Attagene CIS-FACTORIAL HepG2 Assay for human RAR-related Orphan Receptor Element (RORE) (AID 2282959). Particulars: HepG2 Attagene cis-factorial RORE reporter, mRNA; actives raise or lower the signal. In outline: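 Transient MRTU transfection of human HepG2 liver cells (FuGene 6); 24 h compound exposure; TriZol RNA, oligo(dT) RT, PCR, FAM labeling, HpaI cut, CE fragment analysis. DMSO = negative control/baseline.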

The nature of assay [3]: ATG_Sox_CIS: Attagene CIS-FACTORIAL HepG2 Assay for human SRY-box transcription factor (SOX) (AID 2282960). Particulars: HepG2 Attagene cis-factorial SOX reporter, mRNA; actives raise or lower the signal. In outline:
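Endogenous factor activity in human liver HepG2 cells carrying transfected cis-regulated reporter units. RNA taken 24 h post-dose, reverse-transcribed, PCR-amplified and sized by capillary electrophoresis. Gain or loss of signal fitted relative to DMSO.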

Assay [4] addresses Transcription factor Sp1 (Homo sapiens) (UniProt P08047). Briefly: ATG_Sp1_CIS: Attagene CIS-FACTORIAL HepG2 Assay for human Specificity Protein 1 (Sp1) (AID 2282961). To be noted: HepG2 Sp1 cis-reporter transcription, actives raise or lower the signal. In outline:
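Transient MRTU-transfected HepG2, 24 h compound exposure. Total RNA → oligo(dT) RT → PCR of reporter → 6-FAM primer extension → HpaI digest → CE. Endpoint fitted both directions vs DMSO.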

In assay [5] the target is Signal transducer and activator of transcription 3 (Homo sapiens) (UniProt P40763). Briefly: ATG_STAT3_CIS: Attagene CIS-FACTORIAL HepG2 Assay for human Signal Transducer and Activator of Transcription 3 (STAT3) (AID 2282963). Particulars: HepG2, Attagene cis-factorial STAT3 reporter transcription; actives raise or lower the signal. In outline: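 HepG2 cells transiently transfected with cis-element-driven multiple reporter transcription units; after 24 h chemical exposure, reporter mRNA measured by RT-PCR, 6-FAM primer-extension labelling, HpaI digestion and capillary electrophoresis. Bidirectional fitting versus DMSO baseline.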

A short description of assay [6]: ATG_TA_CIS: Attagene CIS-FACTORIAL HepG2 Assay for human TA Basal Promoter (AID 2282964). Particulars: HepG2 Attagene CIS-factorial TA basal promoter reporter; actives raise or lower the signal. The procedure, abridged: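 Transient MRTU transfection of HepG2 preceded 24 h compound exposure. Reporter mRNA levels were then read by RT-PCR with capillary electrophoresis, and this background-control endpoint was fitted bidirectionally to DMSO.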

Assay [7] can be described thus: ATG_TCF_b_cat_CIS: Attagene CIS-FACTORIAL HepG2 Assay for human T-Cell-Factor with beta-catenin (TCF/b-cat) (AID 2282965). Particulars: HepG2 TCF/beta-catenin cis-reporter transcription, actives raise or lower the signal. The procedure, abridged:
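HepG2 cells transiently transfected with multiple cis-promoter-regulated reporter transcription units, so endogenous transcription factor activity is measured. Reporter mRNA read 24 hours after dosing by RT-PCR, fluorescent labelling and capillary electrophoresis; bidirectional fitting against DMSO.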

Assay [8] in a line: ATG_TAL_CIS: Attagene CIS-FACTORIAL HepG2 Assay for human TAL Basal Promoter (AID 2282966).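 Further: background control endpoint measuring basal TAL promoter reporter mRNA not a specific factor.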 To be noted: HepG2 Attagene cis-factorial TAL promoter reporter; actives raise or lower the signal. In outline:
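HepG2 cells transiently transfected with multiplexed cis-promoter reporter units, dosed 24 h. Reporter mRNA quantified by RT-PCR, 6-FAM labelling, HpaI digestion and capillary electrophoresis; TAL basal promoter serves as background control, fitted bidirectionally versus DMSO.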

Assay [9] in a line: ATG_TGFb_CIS: Attagene CIS-FACTORIAL HepG2 Assay for human Transforming Growth Factor (TGF) (AID 2282967). To be noted: HepG2 Attagene CIS TGFb reporter, mRNA transcription; actives raise or lower the signal. The procedure, abridged: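 After a 24-hour incubation with compound, transfected HepG2 cells were lysed for RNA; reporter cDNA was amplified, fluorescently end-labeled and separated by CE. DMSO served as baseline for bidirectional fits.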

Assay [10] in a line: ATG_VDRE_CIS: Attagene CIS-FACTORIAL HepG2 Assay for human Vitamin D Receptor Element (VDRE) (AID 2282968). Particulars: HepG2 VDRE cis-reporter transcription, actives raise or lower the signal. The procedure, abridged:
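HepG2 cells transiently transfected with cis-element reporter units, dosed 24 h; reporter mRNA measured by RT-PCR, 6-FAM labeling, HpaI digestion and capillary electrophoresis. Activity fitted bidirectionally against DMSO baseline.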

Assay [11] concerns the target Estrogen receptor (Homo sapiens) (UniProt P03372). Briefly: ATG_ERa_TRANS: Attagene TRANS-FACTORIAL HepG2 Assay for human Estrogen Receptor alpha (ERa) (AID 2282970; active means hit-call score of the fitted dose curve at least 0.9, where 1 is the maximum). Particulars: HepG2 Attagene TRANS ERa GAL4 reporter, mRNA. The procedure, abridged:
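HepG2 cells transiently transfected with multiplexed GAL4-UAS reporter units read out chimeric NR-Gal4 activity. After 24 h compound exposure, reporter mRNA was quantified by RT-PCR, 6-FAM labeling, HpaI digestion and capillary electrophoresis, relative to DMSO.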

Assay [12] deals with X-box-binding protein 1 (Homo sapiens) (UniProt P17861). Briefly: ATG_Xbp1_CIS: Attagene CIS-FACTORIAL HepG2 Assay for human X-box Binding Protein 1 (XBP1) (AID 2282972). To be noted: HepG2 XBP1 cis-element reporter, Attagene multiplex; actives raise or lower the signal. In outline:
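Fluorescence-labelled cDNA fragments from reporter transcripts, separated by capillary electrophoresis, give the signal. Source: HepG2 cells transfected with promoter-driven reporter units, harvested 24 h post-dose. DMSO served as reference for bidirectional curve fitting.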

Assay [13] can be described thus: ATG_M_19_TRANS: Attagene TRANS-FACTORIAL HepG2 Assay for M19 Transcription Factor (Internal Marker) (AID 2282974; active means hit-call score of the fitted dose curve at least 0.9, where 1 is the maximum). To be noted: HepG2 Attagene TRANS-FACTORIAL M19 internal marker reporter. In outline: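 Fluorescence of 6-FAM-labelled reporter cDNA fragments, separated by capillary electrophoresis, served as the readout. These derived from HepG2 cells carrying transfected GAL4-UAS reporter units after 24 h dosing, with DMSO as negative control.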

Assay [14] can be described thus: ATG_GAL4_TRANS: Attagene TRANS-FACTORIAL HepG2 Assay for GAL4 (Internal Marker) (AID 2282976; active means hit-call score of the fitted dose curve at least 0.9, where 1 is the maximum). To be noted: HepG2 Attagene TRANS GAL4 internal marker reporter. In outline: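 Background-control readout: GAL4-UAS reporter transcript in transiently transfected HepG2 cells after 24 h compound exposure. Measured by RT-PCR, 6-FAM primer extension, HpaI digest and capillary electrophoresis; gain-of-signal fit versus DMSO.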

Assay [15] has as its target Glucocorticoid receptor (Homo sapiens) (UniProt P04150). Kind of assay: ATG_GR_TRANS: Attagene TRANS-FACTORIAL HepG2 Assay for human Glucocorticoid Receptor (GR) (AID 2282978; active means hit-call score of the fitted dose curve at least 0.9, where 1 is the maximum;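 further: activators score as hits since higher reporter transcript over DMSO is fitted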). To be noted: HepG2 Attagene TRANS GR reporter, mRNA transcription. The procedure, abridged: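 Fluorescent capillary-electrophoresis quantitation of reporter mRNA is the readout, taken 24 h after dosing human HepG2 cells carrying transiently transfected GAL4-UAS reporter units activated by chimeric NR-GAL4 fusions; activity scored as induction over DMSO.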

Assay [16] deals with Nuclear receptor subfamily 1 group I member 3 (Homo sapiens) (UniProt Q14994). Briefly: ATG_CAR_TRANS: Attagene TRANS-FACTORIAL HepG2 Assay for human Constitutive Androstane Receptor (CAR) (AID 2282969; active means hit-call score of the fitted dose curve at least 0.9, where 1 is the maximum;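 further: activators raise reporter mRNA above DMSO so AC50 marks induction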). To be noted: HepG2 Attagene TRANS-FACTORIAL CAR reporter. In outline:
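HepG2 cells transiently transfected with multiplexed GAL4-UAS reporter units expressing chimeric NR-Gal4 proteins; compound exposure 24 h. Reporter mRNA measured by RT-PCR, 6-FAM labelling, HpaI digestion and capillary electrophoresis; gain-of-signal fitted against DMSO baseline.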

The target in assay [17] is Steroid hormone receptor ERR1 (Homo sapiens) (UniProt P11474). Briefly: ATG_ERRa_TRANS: Attagene TRANS-FACTORIAL HepG2 Assay for human Estrogen-Related Receptor alpha (ERRa) (AID 2282971; active means hit-call score of the fitted dose curve at least 0.9, where 1 is the maximum). To be noted: HepG2 Attagene TRANS reporter, ERRa transactivation. In outline:
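HepG2 cells transiently transfected with GAL4-UAS reporter units and chimeric NR-Gal4 constructs; after 24 hour compound incubation, reporter mRNA quantified by RT-PCR, fluorescent labelling and capillary electrophoresis, gain of signal versus DMSO.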

Assay [18] deals with Estrogen-related receptor gamma (Homo sapiens) (UniProt P62508). Briefly: ATG_ERRg_TRANS: Attagene TRANS-FACTORIAL HepG2 Assay for human Estrogen-Related Receptor gamma (ERRg) (AID 2282977; active means hit-call score of the fitted dose curve at least 0.9, where 1 is the maximum;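 further: hits increase reporter signal over DMSO so potencies reflect activators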). Particulars: HepG2 Attagene TRANS reporter, ERRg transactivation. The procedure, abridged: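 Transient HepG2 transfectants, 24 h compound exposure, GAL4-UAS reporter mRNA by RT-PCR/6-FAM labelling/capillary electrophoresis; positive direction vs DMSO.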

Assay [19] is described as follows: ATG_SREBP_CIS: Attagene CIS-FACTORIAL HepG2 Assay for human Sterol Regulatory Element Binding (SREBP) (AID 2282962). To be noted: HepG2 Attagene cis-factorial SREBP reporter, mRNA; actives raise or lower the signal. The procedure, abridged: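 mRNA induction of transfected cis-promoter reporters in HepG2 cells, 24 h post-dose. Detection: RT-PCR with 6-FAM-labelled products, HpaI digest, capillary electrophoresis. DMSO served as negative control and baseline.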

Chain of Glucocorticoid receptor (Homo sapiens) (P04150 whole entry, looked up, the tested form may be a part): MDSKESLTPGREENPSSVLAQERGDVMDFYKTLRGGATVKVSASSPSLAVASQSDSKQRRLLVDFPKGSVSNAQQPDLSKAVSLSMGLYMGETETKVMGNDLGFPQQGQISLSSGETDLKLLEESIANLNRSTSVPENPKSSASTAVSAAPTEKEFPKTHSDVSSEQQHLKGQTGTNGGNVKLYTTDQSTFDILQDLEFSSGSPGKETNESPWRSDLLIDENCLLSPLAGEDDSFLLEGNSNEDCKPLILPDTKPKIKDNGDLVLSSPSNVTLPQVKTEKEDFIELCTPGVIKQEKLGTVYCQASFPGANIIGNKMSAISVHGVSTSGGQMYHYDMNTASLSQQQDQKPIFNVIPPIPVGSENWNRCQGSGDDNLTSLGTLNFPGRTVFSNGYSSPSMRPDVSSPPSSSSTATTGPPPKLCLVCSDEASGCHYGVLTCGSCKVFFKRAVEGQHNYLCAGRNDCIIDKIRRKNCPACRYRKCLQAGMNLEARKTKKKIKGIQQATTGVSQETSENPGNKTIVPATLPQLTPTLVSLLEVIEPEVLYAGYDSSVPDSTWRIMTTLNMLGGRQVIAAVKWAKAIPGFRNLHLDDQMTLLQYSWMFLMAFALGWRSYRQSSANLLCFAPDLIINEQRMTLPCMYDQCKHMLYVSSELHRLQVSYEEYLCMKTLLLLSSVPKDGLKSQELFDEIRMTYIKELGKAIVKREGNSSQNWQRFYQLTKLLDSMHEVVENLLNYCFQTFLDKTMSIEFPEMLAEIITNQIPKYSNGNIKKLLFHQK
Chain of X-box-binding protein 1 (Homo sapiens) (P17861 whole entry, looked up, the tested form may be a part): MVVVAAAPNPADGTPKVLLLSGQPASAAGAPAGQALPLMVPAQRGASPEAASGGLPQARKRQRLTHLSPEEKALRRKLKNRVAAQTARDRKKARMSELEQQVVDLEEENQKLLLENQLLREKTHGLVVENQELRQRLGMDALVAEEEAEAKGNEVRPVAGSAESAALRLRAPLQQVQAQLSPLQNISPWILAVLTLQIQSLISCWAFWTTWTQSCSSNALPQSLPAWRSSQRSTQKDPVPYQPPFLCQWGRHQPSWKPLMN
Chain of Transcription factor Sp1 (Homo sapiens) (P08047 whole entry, looked up): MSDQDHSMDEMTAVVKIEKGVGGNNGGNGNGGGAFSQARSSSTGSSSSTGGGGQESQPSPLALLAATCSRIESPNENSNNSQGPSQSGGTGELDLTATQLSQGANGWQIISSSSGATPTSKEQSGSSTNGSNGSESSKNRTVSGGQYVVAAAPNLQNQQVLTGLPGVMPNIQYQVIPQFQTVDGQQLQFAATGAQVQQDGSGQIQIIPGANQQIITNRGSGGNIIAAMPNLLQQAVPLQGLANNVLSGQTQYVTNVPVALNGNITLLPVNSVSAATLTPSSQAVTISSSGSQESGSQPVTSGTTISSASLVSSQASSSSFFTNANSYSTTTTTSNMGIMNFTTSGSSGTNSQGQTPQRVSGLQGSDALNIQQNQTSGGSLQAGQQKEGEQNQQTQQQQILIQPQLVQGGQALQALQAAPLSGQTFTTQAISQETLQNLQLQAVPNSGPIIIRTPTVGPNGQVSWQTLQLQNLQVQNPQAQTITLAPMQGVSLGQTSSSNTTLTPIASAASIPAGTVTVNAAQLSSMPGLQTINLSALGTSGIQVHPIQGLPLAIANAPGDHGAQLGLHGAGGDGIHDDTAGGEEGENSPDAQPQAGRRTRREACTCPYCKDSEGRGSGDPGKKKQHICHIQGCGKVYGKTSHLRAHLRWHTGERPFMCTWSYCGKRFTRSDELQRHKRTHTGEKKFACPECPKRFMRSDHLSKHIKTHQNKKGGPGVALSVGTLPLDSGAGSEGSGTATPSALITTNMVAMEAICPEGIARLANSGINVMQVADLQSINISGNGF
Chain of Steroid hormone receptor ERR1 (Homo sapiens) (P11474 whole entry, looked up, the tested form may be a part): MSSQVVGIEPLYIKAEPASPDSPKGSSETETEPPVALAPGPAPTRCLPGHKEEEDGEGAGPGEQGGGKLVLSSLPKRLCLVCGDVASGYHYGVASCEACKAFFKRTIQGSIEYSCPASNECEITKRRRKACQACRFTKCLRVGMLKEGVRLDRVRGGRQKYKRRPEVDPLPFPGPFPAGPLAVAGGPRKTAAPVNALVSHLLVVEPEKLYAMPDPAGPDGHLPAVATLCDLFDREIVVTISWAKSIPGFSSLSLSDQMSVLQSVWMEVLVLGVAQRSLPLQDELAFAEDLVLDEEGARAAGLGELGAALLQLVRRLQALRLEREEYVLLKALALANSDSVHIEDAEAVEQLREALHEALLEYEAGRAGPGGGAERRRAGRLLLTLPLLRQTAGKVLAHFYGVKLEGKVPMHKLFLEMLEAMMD
Chain of Estrogen-related receptor gamma (Homo sapiens) (P62508 whole entry, looked up, the tested form may be a part): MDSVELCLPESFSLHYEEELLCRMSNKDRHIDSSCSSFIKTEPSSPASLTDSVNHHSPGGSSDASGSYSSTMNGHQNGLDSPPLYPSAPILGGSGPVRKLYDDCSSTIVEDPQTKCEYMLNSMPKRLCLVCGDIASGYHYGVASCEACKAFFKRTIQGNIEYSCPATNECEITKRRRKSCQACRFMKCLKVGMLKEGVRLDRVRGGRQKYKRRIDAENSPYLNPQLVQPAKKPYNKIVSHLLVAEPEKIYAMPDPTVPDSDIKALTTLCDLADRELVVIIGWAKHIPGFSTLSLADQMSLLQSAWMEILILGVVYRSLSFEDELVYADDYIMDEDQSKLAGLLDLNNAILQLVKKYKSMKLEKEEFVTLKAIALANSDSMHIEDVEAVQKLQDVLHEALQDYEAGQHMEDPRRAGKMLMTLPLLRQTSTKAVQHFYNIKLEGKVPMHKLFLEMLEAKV
Chain of Nuclear receptor subfamily 1 group I member 3 (Homo sapiens) (Q14994 whole entry, looked up, the tested form may be a part): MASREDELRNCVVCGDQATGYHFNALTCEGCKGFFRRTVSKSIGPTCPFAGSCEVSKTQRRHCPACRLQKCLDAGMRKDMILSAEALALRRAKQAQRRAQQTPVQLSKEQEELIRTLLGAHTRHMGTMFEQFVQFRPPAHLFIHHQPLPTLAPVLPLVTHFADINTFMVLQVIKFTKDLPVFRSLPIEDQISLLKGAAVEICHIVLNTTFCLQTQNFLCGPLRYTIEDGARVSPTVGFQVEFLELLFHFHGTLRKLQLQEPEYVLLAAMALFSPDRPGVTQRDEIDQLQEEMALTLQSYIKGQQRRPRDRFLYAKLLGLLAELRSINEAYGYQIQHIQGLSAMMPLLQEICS
Chain of Estrogen receptor (Homo sapiens) (P03372 whole entry, looked up, the tested form may be a part): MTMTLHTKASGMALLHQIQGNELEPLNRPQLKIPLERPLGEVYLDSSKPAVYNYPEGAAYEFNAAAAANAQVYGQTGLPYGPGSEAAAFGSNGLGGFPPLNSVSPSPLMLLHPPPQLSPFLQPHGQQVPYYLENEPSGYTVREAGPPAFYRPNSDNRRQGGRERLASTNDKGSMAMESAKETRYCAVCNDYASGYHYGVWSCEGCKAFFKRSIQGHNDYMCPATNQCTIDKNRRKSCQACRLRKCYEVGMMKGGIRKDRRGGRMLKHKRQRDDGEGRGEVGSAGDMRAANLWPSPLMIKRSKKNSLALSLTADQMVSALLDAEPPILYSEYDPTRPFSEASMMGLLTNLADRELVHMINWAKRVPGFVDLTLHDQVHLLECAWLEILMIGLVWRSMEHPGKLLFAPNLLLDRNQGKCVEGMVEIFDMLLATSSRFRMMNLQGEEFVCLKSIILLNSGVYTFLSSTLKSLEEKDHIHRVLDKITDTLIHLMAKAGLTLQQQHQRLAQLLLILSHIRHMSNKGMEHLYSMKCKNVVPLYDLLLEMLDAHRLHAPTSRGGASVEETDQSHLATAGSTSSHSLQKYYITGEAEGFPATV
Chain of Signal transducer and activator of transcription 3 (Homo sapiens) (P40763 whole entry, looked up): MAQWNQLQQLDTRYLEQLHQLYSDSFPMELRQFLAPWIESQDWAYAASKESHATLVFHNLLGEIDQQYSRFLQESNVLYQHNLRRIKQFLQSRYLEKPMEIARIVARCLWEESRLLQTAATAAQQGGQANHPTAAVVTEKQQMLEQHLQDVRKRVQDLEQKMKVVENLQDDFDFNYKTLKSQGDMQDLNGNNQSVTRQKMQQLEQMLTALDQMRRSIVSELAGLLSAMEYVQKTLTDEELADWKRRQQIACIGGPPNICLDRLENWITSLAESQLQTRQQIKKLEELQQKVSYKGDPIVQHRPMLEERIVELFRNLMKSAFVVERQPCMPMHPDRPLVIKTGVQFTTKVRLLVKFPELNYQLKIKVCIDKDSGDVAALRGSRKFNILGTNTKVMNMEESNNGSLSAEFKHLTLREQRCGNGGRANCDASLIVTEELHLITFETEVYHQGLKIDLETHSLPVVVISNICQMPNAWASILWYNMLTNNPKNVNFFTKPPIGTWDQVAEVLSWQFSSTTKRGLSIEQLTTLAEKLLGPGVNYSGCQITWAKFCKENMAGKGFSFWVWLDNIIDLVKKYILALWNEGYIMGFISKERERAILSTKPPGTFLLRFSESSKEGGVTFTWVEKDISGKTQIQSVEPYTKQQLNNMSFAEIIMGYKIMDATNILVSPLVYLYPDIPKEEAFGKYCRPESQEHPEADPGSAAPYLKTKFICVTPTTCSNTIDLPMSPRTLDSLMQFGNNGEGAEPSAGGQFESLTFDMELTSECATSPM

As to `O=C1Cc2ccccc2N1c1c(Cl)cccc1Cl`, the results for the half-maximal activity concentration (AC50) in [1], in assay [10] and in assay [11] were 0.484 µM (active), 1.4 µM (active) and 4.59 µM (active), respectively. Further, the call in assay [2], in [3], in assay [4], in [5], in assay [6] and in assay [7] was inactive. Also, the result in assay [8], in assay [9], in [12], in [13], in [14] and in assay [15] was inactive.
In the case of `CC[N+](CC)(CC)Cc1ccccc1`, the call in assay [1], in [2], in assay [3], in [4], in [6] and in assay [7] was inactive. Also, the compound was called inactive in assay [8], in assay [9], in assay [10], in assay [16], in assay [17] and in assay [12]. The result in assay [14], in assay [18] and in assay [15] was inactive.
In the case of `c1cnc2c(c1)ccc1cccnc12`, the result in assay [1], in assay [3], in assay [4], in [19], in assay [6] and in [7] was inactive. For the same compound, the call in assay [8], in assay [9], in assay [10], in assay [16], in assay [17] and in assay [12] was inactive. Moreover, the result in assay [13], in assay [18] and in assay [15] was inactive. For the same compound, the AC50 in assay [10] is 161 µM (active); in [12], 158 µM (active).
As for `CN(CCO)S(=O)(=O)C(F)(F)C(F)(F)C(F)(F)C(F)(F)C(F)(F)C(F)(F)C(F)(F)C(F)(F)F`, the compound was called inactive in assay [1], in assay [2], in [3], in assay [4], in assay [6] and in assay [7]. For the same compound, the call in assay [8], in assay [9], in [10], in [16], in assay [17] and in assay [12] was inactive. Also, the outcome in assay [13], in [14], in [18] and in assay [15] was inactive.
